Reference: PubChem BioAssay
Calls of active or inactive are those of the source.

How the values were obtained:
[1] = tested on: Human papillomavirus type 1a protein E7 (residues 44-93); assay: HPV1a E7 fragment binders on microarrays, primary screen, biochemical, small-molecule microarray, residues 44-93, 635 nm fluorescence (AID 1108); settings: small-molecule microarray binding, fluorescence 635 nm; higher = more signal;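 further: E7 fragment applied at 1 µg/mL in TBST for 1 h at 4 C; score combines spot fluorescence with its signal to noise ratio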
[2] = modulators of HCV replicon luciferase signal, primary screen, HCV replication inhibitor project, Huh7 cells, luciferase reporter (AID 1109); settings: 48 h, higher = more signal;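 further: huh7 hepatoma cells harbouring a luciferase neomycin HCV replicon reporter; luciferase luminescence as measure of HCV replicon replication; test concentration not given here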
[3] = biological target: Left-right determination factor 2 (Homo sapiens) (UniProt O00292); assay: LEFTY2 binders on small-molecule microarrays, primary screen, biochemical, small-molecule microarray, 635 nm fluorescence scan (AID 1110); settings: LEFTY2 binding, higher = more signal
Sequence of Left-right determination factor 2 (Homo sapiens) (O00292 whole entry, looked up): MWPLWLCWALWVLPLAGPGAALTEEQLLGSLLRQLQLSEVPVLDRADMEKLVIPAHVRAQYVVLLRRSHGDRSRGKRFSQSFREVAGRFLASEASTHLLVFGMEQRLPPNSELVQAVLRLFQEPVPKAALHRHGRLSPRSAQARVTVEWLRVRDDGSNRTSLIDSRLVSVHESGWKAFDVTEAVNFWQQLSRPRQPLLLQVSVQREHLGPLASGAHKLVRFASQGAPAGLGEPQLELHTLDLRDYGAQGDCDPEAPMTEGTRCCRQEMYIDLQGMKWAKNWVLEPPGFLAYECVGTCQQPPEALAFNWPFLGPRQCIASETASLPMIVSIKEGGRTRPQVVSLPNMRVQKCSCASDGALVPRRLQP

[4] = biological target: Calmodulin-1 (Homo sapiens) (UniProt P0DP23); assay: CALM1 binders on microarrays, EGTA buffer, profiling panel, biochemical, small-molecule microarray, Cy5-labelled CALM1 (AID 1111); settings: Cy5-CALM1 binding fluorescence, higher = more signal;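 further: labelled calmodulin applied in Tris saline Tween buffer holding calcium plus EGTA and DTT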
[5] = biological target: Calmodulin-1 (Homo sapiens) (UniProt P0DP23); assay: calcium-bound CALM1 binders on microarrays, profiling panel, artefact control for SMM control-protein annotation, biochemical, small-molecule microarray, Cy5-labelled CALM1, plus calcium (AID 1112); settings: Cy5-CALM1 binding fluorescence, higher = more signal;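 further: score merges spot fluorescence with signal to noise from triplicate slides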
[6] = small-molecule microarray binders of probe aWnt5a, primary screen, biochemical, biotinylated probe, 635/667 nm fluorescence (AID 1113); settings: higher = more signal;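 further: score merges 667 nm fluorescence intensity with signal-to-noise per printed feature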
[7] = small-molecule microarray binders of probe aShh, primary screen, biochemical, biotinylated probe, 635/667 nm fluorescence (AID 1114); settings: higher = more signal;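 further: probe is biotin-labelled aShh protein from a stem cell growth factor screen; measures binding of labelled protein to compounds printed on the slide; score merges feature fluorescence at 667 nm with signal-to-noise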
[8] = small-molecule microarray binders of probe aNog, primary screen, biochemical, biotinylated probe, 635/667 nm fluorescence (AID 1115); settings: higher = more signal;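 further: probe is biotinylated aNog protein used at 0.15 µg/mL for 1 h at 4 C; z-score combines 667 nm fluorescence of each spot with its signal to noise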
[9] = biological target: Torsin-1A-interacting protein 1 (Homo sapiens) (UniProt Q5JTV8); assay: LAP1 binders from COS7 cell lysate, primary screen, small-molecule microarray, 635/667 nm fluorescence (AID 1116); settings: COS7-hLAP1 lysate binding, 635 nm fluorescence, higher = more signal
Sequence of Torsin-1A-interacting protein 1 (Homo sapiens) (Q5JTV8 whole entry, looked up): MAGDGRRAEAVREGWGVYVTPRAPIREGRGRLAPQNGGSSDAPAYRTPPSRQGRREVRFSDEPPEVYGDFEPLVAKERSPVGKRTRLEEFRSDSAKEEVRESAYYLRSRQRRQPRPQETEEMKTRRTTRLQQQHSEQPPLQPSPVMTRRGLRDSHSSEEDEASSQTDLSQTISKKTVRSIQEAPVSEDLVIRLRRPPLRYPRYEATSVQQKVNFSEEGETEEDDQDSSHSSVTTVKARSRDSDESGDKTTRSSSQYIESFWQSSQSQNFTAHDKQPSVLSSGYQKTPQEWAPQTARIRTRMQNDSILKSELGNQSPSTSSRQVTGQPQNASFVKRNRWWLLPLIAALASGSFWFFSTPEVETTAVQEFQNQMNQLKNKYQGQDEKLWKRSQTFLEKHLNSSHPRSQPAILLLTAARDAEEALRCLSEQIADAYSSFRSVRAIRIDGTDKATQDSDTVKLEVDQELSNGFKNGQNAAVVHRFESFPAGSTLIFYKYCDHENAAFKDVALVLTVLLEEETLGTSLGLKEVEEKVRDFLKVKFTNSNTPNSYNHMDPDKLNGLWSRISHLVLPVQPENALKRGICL

[10] = biological target: Alpha-bungarotoxin (Bungarus multicinctus) (UniProt P60615); assay: alpha-bungarotoxin binders on microarray, profiling panel, artefact control for SMM control protein annotation, biochemical, small-molecule microarray, Alexa647 label, 635/667 nm fluorescence (AID 1117); settings: alpha-BTX-A647 binding fluorescence, higher = more signal
Sequence of Alpha-bungarotoxin (Bungarus multicinctus) (P60615 whole entry, looked up): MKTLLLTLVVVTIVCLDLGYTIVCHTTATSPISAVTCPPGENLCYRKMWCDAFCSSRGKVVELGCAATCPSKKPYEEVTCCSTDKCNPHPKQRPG

[11] = biological target: Albumin (Bos taurus) (UniProt P02769); assay: bovine serum albumin binders on microarray, profiling panel, artefact control for SMM control protein annotation, biochemical, small-molecule microarray, Alexa647 label, 635/667 nm fluorescence (AID 1118); settings: BSA-A647 binding, fluorescence 635 nm, higher = more signal;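 further: score merges 667 nm emission intensity and signal-to-noise per printed compound spot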
Sequence of Albumin (Bos taurus) (P02769 whole entry, looked up): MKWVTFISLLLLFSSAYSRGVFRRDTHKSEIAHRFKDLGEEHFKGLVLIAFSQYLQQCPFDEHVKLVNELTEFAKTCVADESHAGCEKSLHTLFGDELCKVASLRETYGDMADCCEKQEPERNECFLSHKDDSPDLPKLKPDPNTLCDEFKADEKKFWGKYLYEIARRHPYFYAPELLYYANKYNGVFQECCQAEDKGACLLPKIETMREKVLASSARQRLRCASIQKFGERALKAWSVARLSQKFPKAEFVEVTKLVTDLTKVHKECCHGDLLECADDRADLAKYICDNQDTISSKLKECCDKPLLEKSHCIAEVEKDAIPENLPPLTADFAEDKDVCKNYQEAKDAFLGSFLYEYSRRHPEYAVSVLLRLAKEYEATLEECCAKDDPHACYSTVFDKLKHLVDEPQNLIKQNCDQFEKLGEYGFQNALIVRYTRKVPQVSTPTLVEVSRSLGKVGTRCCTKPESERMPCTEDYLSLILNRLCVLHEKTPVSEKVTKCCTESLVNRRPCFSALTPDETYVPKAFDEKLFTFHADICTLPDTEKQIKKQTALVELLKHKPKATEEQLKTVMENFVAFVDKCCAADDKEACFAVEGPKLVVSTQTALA

[12] = small-molecule microarray binders of probe aXIP, primary screen, biochemical, NeuroSMM set, 635/667 nm fluorescence (AID 1119); settings: higher = more signal, called active from +8 up or from −8 down;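 further: probe is the protein aXip251-270 applied at 1 µg/mL to compound-printed slides; binding of probe to printed compounds measured as 667 nm fluorescence plus signal to noise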
[13] = small-molecule binders of probe aNOTCH3, primary screen, biochemical, small-molecule microarray, 635/667 nm fluorescence (AID 1120); settings: higher = more signal;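 further: probe is a biotin-tagged antibody raised against NOTCH3 rather than NOTCH3 protein; score merges spot fluorescence near 667 nm with spot signal to noise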
[14] = small-molecule binders of probe aNOTCH2, primary screen, biochemical, small-molecule microarray, 635/667 nm fluorescence (AID 1121); settings: higher = more signal;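 further: score merges feature fluorescence read at 667 nm with its signal to noise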
[15] = biological target: Carbonic anhydrase 2 (Homo sapiens) (UniProt P00918); assay: CAII small-molecule binders, profiling panel, biochemical, small-molecule microarray, Alexa647-labelled CAII (AID 1122); settings: CAII-A647 binding fluorescence, higher = more signal
[16] = COS7 lysate on small-molecule microarray, probe aHis, 635 nm (AID 1123); settings: COS7 cell lysate, fluorescence, higher = more signal;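 further: z-score combines 667nm fluorescence intensity with signal-to-noise per printed compound spot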
[17] = compound binding in COS7 lysate, probe aLAP1, primary screen, cell lysate, small-molecule microarray (AID 1124); settings: probe aLAP1, fluorescence, higher = more signal;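 further: lysate comes from COS7 cells expressing LAP1 and is applied at 0.3 µg/mL; score merges spot fluorescence near 667 nm with signal-to-noise over triplicate slides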
[18] = tested on: Sam68 (KHDRBS1); assay: Sam68 small-molecule binders, primary screen, biochemical, small-molecule microarray, 635 nm fluorescence (AID 1125); settings: small-molecule microarray binding, higher = more signal;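 further: score merges 667 nm channel intensity with signal to noise over triplicate slides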
[19] = tested on: Chordin-like protein 2 (CHRDL2); assay: CHRDL2 small-molecule binders, primary screen, biochemical, small-molecule microarray, 635 nm fluorescence (AID 1126); settings: small-molecule microarray binding, fluorescence 635 nm; higher = more signal;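 further: printed compound slides probed with Chrdl2 protein at 4 µg/mL for 1 h at 4 C; score merges 667 nm emission intensity with signal to noise over three replicate slides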
[20] = biological target: Concanavalin-A (Canavalia ensiformis) (UniProt P02866); assay: ConA small-molecule binders, primary screen, artefact control for SMM control protein annotation, biochemical, small-molecule microarray, Alexa647 label, 635 nm (AID 1127); settings: ConA-A647 binding fluorescence, higher = more signal;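 further: z combines 667 nm emission intensity with signal-to-noise across three replicate slides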
Sequence of Concanavalin-A (Canavalia ensiformis) (P02866 whole entry, looked up): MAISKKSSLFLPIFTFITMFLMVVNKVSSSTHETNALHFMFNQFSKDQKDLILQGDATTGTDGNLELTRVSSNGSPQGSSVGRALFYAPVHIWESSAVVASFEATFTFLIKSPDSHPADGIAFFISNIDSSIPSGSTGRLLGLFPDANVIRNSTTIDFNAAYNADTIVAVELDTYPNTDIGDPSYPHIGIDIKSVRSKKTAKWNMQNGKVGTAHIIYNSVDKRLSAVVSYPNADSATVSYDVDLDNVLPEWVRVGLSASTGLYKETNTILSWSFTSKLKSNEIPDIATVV

| SMILES | composite z-score [1] | z-score [2] | composite z-score [3] | composite z-score [4] | composite z-score [5] | composite z-score [6] | composite z-score [7] | composite z-score [8] | composite z-score [9] | composite z-score [10] | composite z-score [11] | composite Z-score [12] | composite z-score [13] | composite z-score [14] | composite z-score [15] | composite z-score [16] | composite z-score [17] | composite z-score [18] | composite z-score [19] | composite z-score [20] |
| --- | --- | --- | --- | --- | --- | --- | --- | --- | --- | --- | --- | --- | --- | --- | --- | --- | --- | --- | --- | --- |
| COc1ccc(O[C@H]2C=C[C@@H](c3ccccc3)O[C@@H]2COC(=O)CCC(C)=NO[C@@H]2O[C@H](COC(C)=O)[C@@H](OC(C)=O)[C@H](OC(C)=O)[C@H]2OC(C)=O)cc1 | 1.29 | -1.88 | 0.511 | -0.126 | -0.643 | -0.0944 | -0.206 | -0.53 | 0.38 | 0.731 | 0.303 | -0.211 (inactive) | 0.0322 | -0.211 | -0.0481 | 0.752 | 0.0839 | 1.32 | 0.786 | 0.544 |
| C#CCCCON=C1C[C@@H](O)[C@@H](O)[C@@H]2[C@@H]3C(=O)N(C(C)(C)C)C(=O)[C@@H]3CC[C@@H]12 | 0.0592 | 1.17 | -0.442 | -0.389 | -0.165 | -0.0721 | -0.338 | 0.305 | 0.805 | 0.323 | 0.0601 | -0.0448 (inactive) | 0.0137 | -0.123 | -0.219 | 0.496 | 0.485 | -0.161 | 0.888 | -0.616 |
| C#CCCCON=C1C[C@@H](O)[C@@H](O)[C@@H]2[C@@H]3C(=O)N(Cc4ccccc4)C(=O)[C@@H]3CC[C@@H]12 | 0.0417 | 0.858 | 0.26 | -0.274 | -0.0051 | -0.0236 | -0.253 | -0.133 | -0.194 | -0.221 | 0.745 | 0.23 (inactive) | -0.03 | -0.178 | -0.103 | -0.0919 | -0.0209 | -0.492 | 0.0362 | -0.324 |
| COC(=O)CC=C[C@@H](C)[C@@H](C=NOCC[C@@H]1C=C[C@H](OC(C)=O)[C@@H](COC(C)=O)O1)OC | 0.107 | -0.488 | 0.589 | -1 | -1.78 | -0.0346 | 0.284 | -0.205 | 0.473 | -0.484 | -0.395 | 0.181 (inactive) | -0.0006 | -0.115 | -0.0197 | 0.849 | -0.0402 | 0.411 | 0.432 | -0.319 |
| CC(C)C[C@H](NC(=O)CCC1CC(OC(=O)NCc2cccc3ccccc23)CC2(CCCC(COC(=O)NCc3ccccc3)O2)O1)C(=O)NCC(c1ccccc1)c1ccccc1 (stereo not given in full) | 1.28 | -1.27 | 0.913 | 0.0799 | -0.202 | -0.0825 | 0.0611 | -0.0863 | 0.508 | -0.157 | 0.163 | -0.0662 (inactive) | 0.0876 | -0.234 | 0.404 | 0.743 | 1.09 | 1.31 | 0.546 | 0.347 |
| COC(=O)CC=C[C@H](C)[C@@H](OCc1cccc(Br)c1)[C@@H](C)[C@H](OC)C1CCCCC1 | -0.835 | -0.291 | 0.388 | -0.893 | -1.07 | -0.0944 | -0.282 | -0.449 | -0.343 | -0.308 | -1.15 | 0.143 (inactive) | -0.0914 | -0.124 | 0.0679 | -0.504 | -0.0998 | -0.446 | 0.652 | -1.23 |
| COc1ccc(O[C@H]2C=C[C@@H](c3ccccc3)O[C@@H]2CON=C2[C@H]3CCn4c(=O)n(-c5ccccc5)c(=O)n4[C@H]3[C@H](O)[C@@H]3O[C@H]23)cc1 | 0.807 | -4.67 | 0.505 | 0.719 | -0.21 | -0.0192 | -0.0769 | -0.0855 | 0.24 | 0.974 | 0.67 | 0.125 (inactive) | -0.0282 | -0.132 | 0.405 | 0.455 | 0.244 | 1.18 | 0.276 | 0.817 |
| CCOC(=O)[C@H](CC(C)C)NC(=O)CCC1CC(OC(=O)NCc2cccc3ccccc23)CC2(CCCC(COC(=O)NCCc3ccc(Cl)cc3)O2)O1 (stereo not given in full) | 0.529 | -0.707 | 0.486 | 0.0203 | -0.117 | -0.191 | -0.473 | -0.114 | 0.161 | 0.557 | 0.332 | -0.536 (inactive) | 0.0203 | -0.164 | 0.151 | 0.416 | -0.175 | 0.456 | 0.439 | 0.0711 |
| C[C@@H](c1ccccc1)N1C(=O)[C@H]2[C@H]3[C@H](O)[C@H](O)CC(=NO[C@@H]4O[C@H](CO)[C@@H](O)[C@H](O)[C@H]4O)[C@@H]3CC[C@H]2C1=O | 0.292 | -0.278 | 0.576 | -0.238 | -0.686 | -0.0403 | -0.19 | 0.0924 | 0.526 | 0.199 | 0.423 | -0.766 (inactive) | 0.0996 | -0.109 | -0.157 | 0.335 | -0.0315 | 0.258 | 0.25 | 0.411 |
| CCOC(=O)[C@H](CC(C)C)NC(=O)CCC1CC(OC(=O)NCc2cccc3ccccc23)CC2(CCCC(COC(=O)NCCOC)O2)O1 (stereo not given in full) | 1.34 | 0.339 | 0.629 | -0.24 | -0.418 | -0.116 | -0.128 | -0.0653 | 0.481 | 0.0702 | 0.222 | -0.166 (inactive) | 0.0306 | -0.0195 | 0.431 | 1.02 | -0.0557 | 1.29 | 0.156 | 0.782 |
| C=Cc1ccc([C@H]2N[C@H](C(=O)O)CC[C@@H]2C)cc1 | -1.08 | -1.09 | 0.712 | -0.478 | 0.222 | -0.105 | -0.0553 | -0.147 | -0.0037 | -0.112 | 0.108 | -0.602 (inactive) | -0.178 | -0.155 | 0.275 | -0.344 | 0.723 | -1.6 | 0.65 | -0.437 |
